Shown are actives, neighbours in structure and some others; about 19% of the full set was active somewhere.
HT1080-NT tox: kills 2HG-producing HT-1080-NT fibrosarcoma cells. HT-1080-NT fibrosarcoma viability, CellTiter-Glo ATP luminescence, 48 h. Potency, µM (doses to about 46.1 µM), inactives show top-dose activity, negative = less viability, most hits filed as cytotoxic. 360,000 tested, 1.6% active. AID 686970;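 further: NT is the 2HG producing partner of a matched IDH1 knockdown line; potency means the concentration at half of the fitted maximal effect; 0% = DMSO-treated cells and -100% = media-only wells without cells; nearly all actives have a fitted effect of over 55% in size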
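Toxicity toward the 2HG-producing NT line was scored as %Activity, normalised to DMSO and no-cell wells, from CellTiter-Glo luminescence after 48 hours' treatment.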
HT1080 IDH1KD tx: kills HT-1080 cells with IDH1 knockdown. HT-1080 IDH1 knockdown viability, ATP luminescence, 48 h. Potency, µM (doses to about 46.1 µM), inactives show at the top dose activity, negative = toxicity, usual class: cytotoxic. 360,000 tested, 2% active. AID 686971;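 further: potency means the concentration at half of the fitted maximal effect; 0% = DMSO wells and -100% = cell-free medium wells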
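% activity derives from luminescence (CellTiter-Glo), normalised to DMSO and no-cell wells. HT-1080-IDH1KD cells, 750/well, had 48 h compound exposure at 37 °C.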
ELG1 repair inh: blocks ELG1-dependent DNA repair in HEK293T cells; HEK293T ELG1-luciferase reporter, luminescence, 16 h; DNA damage induced by 5-fluorouridine; Potency, µM (series often up to 46.1 µM), inactives show at the highest dose activity change, negative = inhibition, usual class: inhibitors; 330,000 tested, 2.3% active; AID 504467; further: potency means the concentration at half of the fitted maximal effect; nearly all actives have a fitted effect of over 55% in size
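Cells (2,000 per well) received 5-fluorouridine plus test compound or DMSO and were incubated 16 hr at 37 °C, 5% CO2. Luciferase activity was read by luminescence 30 min after ONE-Glo addition; signal suppression marked inhibition of damage-induced ELG1 function.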
IL1B secr inh: inhibitors of inflammasome signaling (IL-1 beta secretion); THP-1 LPS/ATP IL-1B secretion, AlphaLISA, 16 h; stronger effect = lower value; activity change, % at 57.5 µM; 360,000 tested, 4.7% active; in the data active means activity change below about -50%; inconclusive means mostly about -30% to -49%
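THP-1 cells pretreated 1 hr with compounds (up to 57.5 uM final), then stimulated with LPS (250 ng/mL final) plus ATP (1.25 mM final); secreted IL-1B measured by AlphaLISA after 16 hr, decreased signal indicating inhibition.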
TDP1 cell noCPT: qHTS for Inhibitors of human tyrosyl-DNA phosphodiesterase 1 (TDP1): qHTS in cells in absence of CPT; DT40 Tdp1-/- hTDP1 cells, no CPT, ATP luminescence, 48 h; Potency, µM (doses to about 46.2 µM), for the others: at the highest dose activity change, negative = growth inhibition, most hits filed as inhibitors; 420,000 tested, 15% active; AID 686978, 2013; further: potency means the concentration at half of the fitted maximal effect; nearly all actives have a fitted effect of over 55% in size
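Growth of hTDP1-complemented DT40 Tdp1-knockout cells is measured by ATP luminescence after at least 48 hr compound exposure at 37 °C, with DMSO substituting for the 20 nM CPT used in the parallel screen.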
DT40 TDP1 CPT: growth inhibition of DT40 Tdp1-/-;hTDP1 cells with camptothecin (screen for TDP1 inhibitors); Potency, µM (highest dose often 46.2 µM), for the others: at the highest dose activity change, negative = growth inhibition, most hits filed as inhibitors; AID 686979; chicken DT40 Tdp1-/-;hTDP1 cells + 20 nM CPT, ATP luminescence, 48 h; 420,000 tested, 12% active; further: potency means the concentration at half of the fitted maximal effect; nearly all actives have a fitted effect of over 55% in size
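Chicken DT40 Tdp1-/- cells complemented with human TDP1, 400 cells/well, exposed to compounds plus 20 nM camptothecin for at least 48 h at 37 C; viability read as ATP content by CellTiter-Glo luminescence.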
* hit, by the source's call; ? = inconclusive; . = no result given; [ ] = another dose, or the depositor's remark. Unless noted, the call rests on the fitted dose curve; in most records, active means well fitted curve in the direction sought with a large enough effect; inconclusive means small, poorly fitted or top-dose-only effect, or another doubt; inactive means no such curve, though single readings can be large; an effect the other way counts as inactive or inconclusive. Unless noted, on the % scale 0 is the no-effect control and ±100 the full control effect.

SMILES	HT1080-NT tox	HT1080 IDH1KD tx	ELG1 repair inh	IL1B secr inh	TDP1 cell noCPT	DT40 TDP1 CPT
O=C(NCC(c1ccco1)N1CCN(c2ccccc2F)CC1)c1ccc2c(c1)OCO2 (centres undefined)	-18.9%	?	13µM*	1.1	18.4µM*	?
COc1ccc2cc(-c3[nH]ncc3CN3CCCC3c3nonc3C)ccc2c1 (centres undefined)	-18.8%	?	4.2%	39.2	23.1µM*	?
Cc1cccn2c(=O)c3cc(C(=O)NC4CCCC4)c(=N)n(CCc4ccccc4)c3nc12	10.6%	2.7%	24.6%	27.6	3.66µM*	2.91µM*
Cc1ccc(C(c2nnnn2CCc2ccccc2)N2CCSCC2)cc1 (centres undefined)	-0.7%	0.3%	-15.0%	-18.0	?	16.4µM*
COc1ccccc1N(Cc1ccccc1)S(=O)(=O)c1cccc(C(=O)Nc2ccc(C(C)=O)cc2)c1	-10.9%	-9.6%	3.2%	42.1	?	-5.4%
COc1ccc(-c2c/c(=N\c3nc(-c4ccccc4)c(C)s3)c3ccccc3o2)cc1O	5.8µM*	5.8µM*	?	18.4	4.11µM*	5.8µM*
CN(CCN(C)C(=O)c1[nH]cnc1C(=O)Nc1ccccc1)C(=O)c1[nH]cnc1C(=O)Nc1ccccc1	2.9%	5.9%	?	27.3	?	-3.1%
CCCCNC(=O)C1c2ccccc2OCC(=O)N1Cc1ccccn1 (centres undefined)	13.4%	9.4%	.	38.6	-21.6%	-5.3%
CC(C)C[C@H]1CNC(=S)N1CC1CCCN1C[C@H](CC(C)C)N1C[C@H](Cc2ccccc2)N(CC2CCCCCC2)C1=S (some centres undefined)	12.2%	11.4%	.	7.0	23.1µM*	?
CC(=O)N1CCc2cc(CNC(=O)Nc3cc(Cl)ccc3C)ccc21	.	.	.	.	-21.8%	-8.2%
Cc1ccc(S(=O)(=O)N(C)C)cc1NC(=O)COC(=O)c1ccc2ccccc2n1	-1.5%	-0.7%	12.6%	16.6	7.3%	-1.1%
O=C(c1ccc2c(=O)n(CCc3ccccc3)c(=O)[nH]c2c1)N1CCN(c2ccccc2)CC1	2.9%	0.5%	-5.0%	-6.0	?	?
CCOC(=O)c1cn(Cc2ccc(C)cc2)c2cc(F)ccc2c1=O	-3.4%	-6.9%	?	66.1	-17.7%	?
Fc1ccc(COc2ccc(Br)cc2CNCC2CCCO2)cc1 (centres undefined)	?	?	-12.8%	-73.5*	?	?
O=C(O)CSc1nc2ccc(C(=O)c3ccccc3)cc2[nH]1	17.3%	16.2%	4.1%	-2.9	-11.8%	5.8%
O=C(Nc1nc(-c2ccccc2)cs1)c1ccc(N2CCOCC2)c([N+](=O)[O-])c1	?	?	3.66µM*	?	8.2µM*	14.6µM*
COc1ccc2c(c1)[nH]c1c(=O)n(CCC3=CCCCC3)cnc12	10.3%	11.2%	5.1%	-3.9	23.1µM*	?
CCc1nc2ccccc2n1CCc1ccccc1	10.5%	-0.5%	-10.1%	-8.0	?	-29.3%
COc1ccccc1C(CNC(=O)c1cccc(S(=O)(=O)Nc2ccc(F)cc2)c1)N1CCCC1 (centres undefined)	-5.6%	-10.8%	.	-2.4	20.6µM*	?
Cc1ccc(-n2c(=O)c3ccc(C(=O)NCc4ccco4)cc3n(Cc3cccc(Cl)c3)c2=O)cc1	.	.	.	.	?	-22.1%
CC(=O)Nc1ccc(OS(=O)(=O)c2ccccc2C)cc1	3.4%	1.3%	17.4%	-2.3	?	-0.6%
Cc1nc2ccccc2c(=O)n1/N=C/c1ccc(O)cc1	-8.9%	5.7%	17.7%	9.2	-9.2%	-2.2%
COc1ccc(Cl)cc1NC(=O)CN(C)C(=O)c1ccc(OCc2ccccc2)c(OC)c1	-12.9%	-22.9%	?	-4.2	23.1µM*	?
CCn1c(=N)n(CC(=O)c2ccc(Br)s2)c2ccccc21	?	?	?	0.0	?	?
Cc1ccc(CCNC(=O)C2COc3ccccc3C2)cc1 (centres undefined)	.	.	.	.	-22.3%	?
SMILES	HT1080-NT tox	HT1080 IDH1KD tx	ELG1 repair inh	IL1B secr inh	TDP1 cell noCPT	DT40 TDP1 CPT
Cc1cnc(C)c(Nc2nc(C(N)Cc3ccc(Cl)cc3)cs2)n1 (centres undefined)	18.4µM*	23.1µM*	.	-16.0	18.4µM*	8.2µM*
C=CCC[C@H](Cc1ccc(F)cc1)C(=O)O[C@H](CNC(=O)[C@@H](CC=C)CC(=O)N(CCO)Cc1ccccc1)c1ccccc1	?	?	?	-58.1*	23.1µM*	?
Cc1c(C(=O)NCC2COCCO2)cnn1-c1nccc(-c2cccs2)n1 (centres undefined)	.	.	.	.	-25.8%	-22.3%
CCOc1ccc(OCCNC(=O)c2cc(C3CC3)nc3c2cnn3C(C)C)cc1	-5.8%	-23.9%	?	?	5.17µM*	16.4µM*
O=C(N/N=C/c1ccc2c(c1)OCO2)c1cc(-c2ccccc2Cl)nc2ccccc12	-1.2%	10.0%	?	24.3	-7.3%	2.4%
COc1cccc(/C=N/NC(=S)NCCc2ccccc2)c1	-29.2%	?	-0.5%	34.3	?	?
Cc1cccc(C)c1OCC(O)CN (centres undefined)	6.1%	10.8%	-0.2%	-59.1*	-12.7%	-2.0%
CCc1nc2c(OCCOc3ccc(F)cc3)cccn2c1N(C)C(=O)CC(C)C	-0.1%	2.6%	.	-2.3	10.3µM*	16.4µM*
C[C@@H](NC(=O)c1[nH]cnc1C(=O)Nc1cccc(Cl)c1)c1ccccc1	?	?	?	6.4	?	?
COc1cccc(C2=NOC(C(=O)Nc3cc(C)on3)C2)c1 (centres undefined)	24.5%	13.6%	-0.7%	21.1	-3.5%	-13.8%
O=C(Cn1cnnn1)Nc1cccc(S(=O)(=O)N2CCCCC2)c1	15.1%	5.3%	5.7%	0.0	-2.1%	-3.5%
COc1cccc(Nc2ncc3nc(C)c(=O)n(C[C@H]4CCCO4)c3n2)c1	.	.	.	.	-8.6%	-7.0%
O=C(NCC(c1ccc2c(c1)OCO2)N1CCN(c2ccccc2F)CC1)c1ccccc1F (centres undefined)	.	.	.	.	14.6µM*	11.6µM*
O=C(Nc1ccc(Cc2ccncc2)cc1)c1ccc(Cl)c([N+](=O)[O-])c1	-17.4%	2.7%[9.24 µM]	?	-72.7*	18.4µM*	16.4µM*
Cc1ccc(Nc2ncnc(Cl)c2N)cc1	12.2%	7.4%	.	-4.2	-21.5%	-25.2%
Cc1cc(C)c([N+](=O)[O-])cc1NC(=O)CCSc1ccccc1Cl	-4.2%	-1.0%	?	8.2	14.6µM*	?
CCOC(=O)C1=C(Cn2cnc3ccccc32)NC(=O)NC1c1ccc(Cl)cc1 (centres undefined)	-24.7%	?	0.7%	-11.2	-26.8%	?
